Anthrax LF prot: Bacillus anthracis LF protease inhibitors, primary screen, biochemical, multiplex microsphere, MLPCN library | inhibition, % at 10 µM | hit rate 0.12% among 360,000 | multiplex microsphere protease cleavage assay; further: plate controls were buffer without enzyme for full effect and enzyme alone for no effect
Target sequence (P15917 whole entry, looked up): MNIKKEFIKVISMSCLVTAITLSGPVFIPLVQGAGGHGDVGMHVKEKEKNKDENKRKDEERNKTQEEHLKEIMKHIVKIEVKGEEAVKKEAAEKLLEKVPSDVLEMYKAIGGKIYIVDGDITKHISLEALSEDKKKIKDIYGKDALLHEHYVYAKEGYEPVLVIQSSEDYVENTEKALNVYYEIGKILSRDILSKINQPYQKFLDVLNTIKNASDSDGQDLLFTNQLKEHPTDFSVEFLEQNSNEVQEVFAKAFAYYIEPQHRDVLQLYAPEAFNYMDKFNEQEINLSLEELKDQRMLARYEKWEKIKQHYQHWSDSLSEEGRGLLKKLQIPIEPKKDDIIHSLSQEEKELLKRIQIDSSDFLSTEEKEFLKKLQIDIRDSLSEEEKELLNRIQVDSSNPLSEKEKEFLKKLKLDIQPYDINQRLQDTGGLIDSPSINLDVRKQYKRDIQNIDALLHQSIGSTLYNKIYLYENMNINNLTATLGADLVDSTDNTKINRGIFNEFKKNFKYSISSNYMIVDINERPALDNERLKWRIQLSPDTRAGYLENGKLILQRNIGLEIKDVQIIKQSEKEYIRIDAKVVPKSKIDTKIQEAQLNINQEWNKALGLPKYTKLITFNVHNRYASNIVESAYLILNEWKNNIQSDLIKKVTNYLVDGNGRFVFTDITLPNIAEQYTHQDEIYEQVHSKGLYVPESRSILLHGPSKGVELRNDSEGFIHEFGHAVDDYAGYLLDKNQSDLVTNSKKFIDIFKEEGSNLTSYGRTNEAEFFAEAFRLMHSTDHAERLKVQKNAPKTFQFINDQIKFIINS
BoNT-F LC inh: BoNT/F light chain protease inhibitors, primary screen, biochemical, flow cytometry, MLPCN library | Multiplex microsphere protease cleavage assay | inhibition, % at 10 µM | hit rate 0.22% among 360,000; in the data active means inhibition above about 35%, passing the limit was not always enough; inconclusive means no clear call, values can overlap the other calls; further: plate controls were buffer without enzyme for full effect and enzyme alone for no effect
BJeLR lethal: MLPCN primary cell-based screen for lethality selective to Ras in HRASV12 cells | inhibition, % (concentration not given with the values) | AID 1554, 2009 | BJeLR (HRASV12) viability, CellTiter-Glo ATP luminescence, 48 h | hit rate 0.17% among 300,000; in the data active means inhibition above about 50%; inconclusive means no clear call, values can overlap the other calls
3CLpro inhibitor: SARS-CoV 3CLpro protease inhibitors, primary screen, biochemical, quenched FRET; recombinant SARS-CoV 3CLpro, quenched FRET peptide cleavage; inhibition, % at 6 µM; hit rate 0.14% among 290,000; in the data active means inhibition above about 12%
BoNT A protease: BoNT/A light chain protease inhibitors, primary screen, biochemical, flow cytometry, MLPCN library. Botulinum neurotoxin type A light chain protease (Clostridium botulinum A str. ATCC 3502). multiplex microsphere protease substrate cleavage. inhibition, % at 10 µM. hit rate 0.17% among 360,000; further: plate controls were buffer without enzyme for full effect and enzyme alone for no effect
Autofluor counter: compound fluorescence in toxin protease inhibitor counterscreen. compound autofluorescence counterscreen, microsphere flow cytometry; hits give high values. fluorescence intensity (test concentration not listed). hit rate 3.1% among 360,000. AID 624483; in the data active means fluorescence intensity above about 16000; inconclusive means no clear call, values can overlap the other calls
* = called active by the depositor; ? = inconclusive; . = no result given. In the library only some 3.6% were active in any assay of this set; here they are far more common. Unless noted, no stated cut-off is given here; in the data, active means inhibition above about 30%; inconclusive means no clear call, values can overlap the other calls; inactive means below that.

SMILES	Anthrax LF prot	BoNT-F LC inh	BJeLR lethal	3CLpro inhibitor	BoNT A protease	Autofluor counter
O=C(CSc1ncccn1)NCCC1=CCCCC1	0.3	3.4	2.6	.	1.8	5183
COc1cc(N2CCCC2)c(OC)cc1/C=C(/C#N)c1cccc(F)c1	-9.6	48.1*	-1.8	-3.0	4.6	23531*
CN(CC(=O)Nc1cccc(F)c1)C(=O)c1cccnc1Sc1ccc(Cl)cc1	-3.3	-9.7	-2.3	.	1.5	5590
O=C(Nc1ccc(CN2CCCCC2)cc1)c1ccc2c(c1)OCO2	0.9	-0.7	-1.1	-5.2	-0.2	20600*
COc1ccc(NC(=O)N2CCC(c3nc4ccccc4[nH]3)CC2)cc1	-0.5	-0.5	0.1	-1.7	-0.4	2353
COc1cccc(NC(=O)c2oc3ccccc3c2NC(C)=O)c1	0.2	8.6	-0.1	-0.3	1.3	7481
COc1cc(NC(=S)NC(C)=O)ccc1NC(=O)C(C)C	-1.6	-3.7	-14.7	2.1	-3.0	16967*
c1ccc(-c2csc(-n3cnnn3)n2)cc1	0.5	5.3	-1.8	-3.4	1.6	21991*
COc1ccc(/C=C2\SC(=S)N(CCCC(=O)Nc3ccccn3)C2=O)cc1OC	24.0	10.5	-10.3	3.0	39.0*	3074
O=C(OCC(=O)N1CCN(c2ccccc2)CC1)c1cnc(Cl)c(Cl)c1	.	.	-2.0	5.2	.	.
CC(C)Nc1cc(C(F)(F)F)nc(-c2ccccn2)n1	-3.4	-5.3	-3.8	3.1	-3.8	20659*
COC(=O)CC1(c2ccc(OC)cc2)C(=O)c2ccccc2C1=O	-4.6	?	3.0	1.0	?	4649
Cc1ccc(S(=O)(=O)c2nc(-c3ccco3)oc2SCC(N)=O)cc1	-2.6	-21.8	1.6	-2.4	-6.7	4062
COc1cccc(C(=O)Nc2nnc(Cc3ccc(OC)c(OC)c3)s2)c1	-7.2	-5.0	2.1	6.8	-0.7	6392
CCC1C(=O)N(c2nc(C)cc(C)n2)N=C1C (stereo unspecified)	2.9	-0.4	9.5	2.7	2.0	19066*
COc1cccc(CC(NC(C)=O)C(=O)NC2CCN(S(=O)(=O)c3ccc(NC(C)=O)cc3)CC2)c1OC (stereo unspecified)	-1.0	-3.4	3.7	-8.3	-1.2	5344
CCOc1ccccc1N=Nc1c(C)[nH]n(C(N)=S)c1=O	-0.6	56.5*	-11.8	3.8	2.6	3759
CCOC(=O)C(NC(=O)c1ccccc1)C(C)(C)SCc1ccccc1 (stereo unspecified)	0.6	-1.3	.	.	-0.2	4006
CSc1ccc(N2CCN(CCCNC(=O)Nc3ccccc3F)CC2)cc1	-2.2	-7.6	11.2	1.9	-3.6	24815*
COc1cc(C(C)=O)ccc1OC(=O)c1cc2cccc(OC)c2oc1=O	2.3	0.1	-1.5	7.8	1.0	4568
CCN1C(=NCCN2CCOCC2)N[C@@H](c2ccccc2)C(C(=O)OC)=C1C	-4.5	-1.9	6.0	-8.4	-0.1	2914
O=c1c(-c2nnc(SCc3ccc(Cl)cc3)o2)cccn1Cc1ccccc1	0.3	0.8	3.5	3.2	1.4	22587*
CNc1ccc(/C=C(\C#N)C(=O)Nc2ccccn2)cc1[N+](=O)[O-]	32.6*	37.5*	-14.3	-7.7	0.6	5365
O=C(Cn1cccc1)N1CCc2ccccc21	-3.9	-9.7	6.2	-1.2	-4.5	17880*
CCC(CC)=N/N=C/c1c(O)n(CC)c2cc(C3=NNC(=O)CC3)ccc12	-2.9	-12.8	2.1	-2.2	0.3	4857
SMILES	Anthrax LF prot	BoNT-F LC inh	BJeLR lethal	3CLpro inhibitor	BoNT A protease	Autofluor counter
COc1cc2c(C(=O)N3CCN(C)CC3)c(C)n(-c3ccccc3)c2cc1Br	0.6	-3.4	-5.3	-4.0	-2.2	25113*
Cc1ccc(NNC(=O)c2ccno2)c(C)c1	.	.	4.7	3.2	.	.
O=C(CCC(=O)N1CCCC(Nc2ccccc2)C1)c1ccc(F)cc1 (stereo unspecified)	0.7	3.3	-4.8	-4.4	-0.1	5346
COC1CC(OC2CCC3(C)C(CCC4C3CCC3(C)C(C5=CC(=O)OC5)C(OC(C)=O)CC43O)C2)OC(C)C1OC1OC(COC2OC(CO)C(O)C(O)C2O)C(O)C(O)C1O (stereo unspecified)	.	.	50.9*	.	.	.
CC(=O)CSc1nc(C(F)(F)F)cc(=O)n1-c1ccccc1	-1.6	-2.7	-5.7	-2.2	-0.9	20676*
CN(C)N1C(N)=C(C#N)C(c2ccc3c(c2)OCO3)C2=C1CCCC2=O (stereo unspecified)	-0.9	8.3	2.6	-1.2	-0.1	3766
O=C(O)c1ccc(-n2nc(C(F)(F)F)c3c2-c2ccoc2CC3)cc1	1.2	-5.9	3.5	-3.6	-5.9	21579*
COc1ccc(S(=O)(=O)NN=C2CCCC2)cc1	-1.1	0.1	-10.4	-7.8	-1.0	20396*
COc1ccc(CN2C(=O)CCC2(C)C(=O)NC2CCCCCC2)cc1 (stereo unspecified)	-3.0	0.6	-0.9	-1.7	-1.9	23241*
CCOC(=O)/C(C#N)=C1/C=C(C)NC(c2ccccc2O)=N1	-4.4	3.0	12.8	1.8	0.6	10689
O=C(Nc1ccc2c(c1)nc1n2CCSC1)c1ccccc1	5.2	0.5	3.6	-3.3	0.5	21018*
O=C(Cc1ncn[nH]1)NCCc1ccccc1	-4.2	-13.0	-7.7	-5.2	-1.5	4842
O=C1C2(CCC13COC(c1ccc(O)cc1)OC3)COC(c1ccc(O)cc1)OC2 (stereo unspecified)	-4.6	-1.2	4.8	1.2	0.6	22568*
CCN(CC)CCNC(=O)Cc1nn(CC)c(=O)c2ccccc12	-0.3	3.4	-1.6	3.3	0.1	10982
O=C(c1cnc(-c2ccccc2)s1)c1ccc(Cl)cc1Cl	-2.0	-3.2	10.8	5.0	?	22951*
COc1ccc(Cc2c(-c3cccc(Cl)c3)nc3ccc(Cl)cn23)c(C)c1	14.0	-0.7	.	.	11.2	7785
CC(C)N(Cc1ccccc1)C(=O)CCS(=O)(=O)c1ccc2c(c1)oc(=O)n2C	-2.1	2.0	0.7	5.1	1.1	5719
CC(OC(=O)Cn1[nH]c(=O)c2ccccc2c1=O)C(=O)Nc1ccc(F)cc1Cl (stereo unspecified)	-3.9	-9.2	5.5	.	1.6	?
O=C(NNS(=O)(=O)c1ccccc1[N+](=O)[O-])c1ccc(O)cc1	0.4	-4.8	-4.1	4.3	-1.0	24381*
COc1cccc(/C=C(/C#N)c2ccc(F)cc2)c1OCc1cccc(C(=O)O)c1	2.9	1.2	6.2	4.3	0.7	2100
COc1ccc(C)cc1S(=O)(=O)N1CCC(C)CC1	3.3	5.4	-1.8	1.3	3.8	21743*
COC(=O)/C=C1\NCCNC1=O	5.2	?	4.6	-3.2	?	4084
Cc1cc(C2=NNC(=NC3CC3)SC2)c(C)n1Cc1ccco1	-3.8	-9.9	.	6.2	0.8	2155

Assay outcomes (PubChem BioAssay)
